Data as given in PubChem BioAssay (Tox21).
Values without a mark were called inactive. Records with an inconclusive call do not appear. Where a call stands in place of a potency, no number is given. Active and inactive are the calls of the source. Unless noted, the call rests on the fitted dose curve.

How the values were obtained:
[1] = Nuclear factor erythroid 2-related factor 2/antioxidant responsive element (Nrf2/ARE) small molecule agonists: qHTS cell viability counter screen in human keratinocytes (AID 1919968; active means well fitted curve in the direction sought with a large enough effect in the repeat runs; an effect the other way counts as inactive or inconclusive; further: nearly all actives have a fitted effect of over 55% in size)
Summary of the method: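 CellTiter-Fluor fluorescence, read 1 h after reagent, gave viability in the same wells as the ARE-luciferase assay. KeratinoSens cells (1,500/well) had 23 h compound exposure at 37 C/5% CO2 following 5 h plating.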

[2] = Nuclear factor erythroid 2-related factor 2/antioxidant responsive element (Nrf2/ARE) small molecule agonists: luciferase reporter gene qHTS assay in human keratinocytes (AID 1919969); further: nearly all actives have a fitted effect of over 35% in size
[3] = molecular target: Gonadotropin-releasing hormone receptor (Homo sapiens) (UniProt P30968); test: Human gonadotropin-releasing hormone receptor (GnRHR) small molecule agonists, calcium flux assay in GnRHR-HEK293 cells (AID 1920063); further: nearly all actives have a fitted effect of over 35% in size
Chain of Gonadotropin-releasing hormone receptor (Homo sapiens) (P30968 whole entry, looked up): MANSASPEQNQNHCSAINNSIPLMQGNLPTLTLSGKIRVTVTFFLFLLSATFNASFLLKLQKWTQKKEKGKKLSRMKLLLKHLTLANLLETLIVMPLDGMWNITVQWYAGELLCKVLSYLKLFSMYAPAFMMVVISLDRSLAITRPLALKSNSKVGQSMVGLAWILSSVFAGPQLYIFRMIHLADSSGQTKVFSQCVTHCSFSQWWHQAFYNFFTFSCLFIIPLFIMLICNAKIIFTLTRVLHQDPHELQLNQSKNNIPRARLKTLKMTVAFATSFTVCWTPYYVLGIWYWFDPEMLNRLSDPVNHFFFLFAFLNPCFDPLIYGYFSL
Summary of the method: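 Agonist mode: compounds at 15 concentrations, in triplicate, went onto calcium dye-loaded GnRHR-HEK293 cells. Intracellular calcium was then followed as 480/540 nm fluorescence at 1 s intervals over 3 min.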

[4] = p53 small molecule agonists, cell-based qHTS assay with human liver microsomes (AID 1963577)
Summary of the method: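 Compounds act here after metabolic activation: human liver microsomes and NADPH, both at 0.5 mg/mL final, were co-added to p53RE-bla cells. Incubation ran 16 h at 37 C, followed by LiveBLAzer detection.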

[5] = p53 small molecule agonists, cell-based qHTS assay with rat liver microsomes (AID 1963578)
Summary of the method: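 Read-out is beta-lactamase reporter fluorescence (LiveBLAzer, 2 h, room temperature, dark) in p53RE-bla cells treated 16 h at 37 C with compound, rat liver microsomes and NADPH, both 0.5 mg/mL final.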

[6] = p53 small molecule agonists, cell-based qHTS assay with human liver microsomes: qHTS cell viability counter screen (AID 1963579); further: nearly all actives have a fitted effect of over 45% in size
Summary of the method: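 Cells carrying the p53 response-element beta-lactamase reporter are treated for 16 h at 37 C with test compounds in the presence of human liver microsomes and NADPH (both 0.5 mg/mL final); ATP-based CellTiter-Glo luminescence then reports viability.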

[7] = p53 small molecule agonists, cell-based qHTS assay with rat liver microsomes: qHTS cell viability counter screen (AID 1963580); further: nearly all actives have a fitted effect of over 45% in size
Summary of the method: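 Cytotoxicity counter screen: intracellular ATP read by CellTiter-Glo luminescence in the p53 reporter wells. HCT-116 p53RE-bla cells were treated for 16 h at 37 C alongside rat liver microsomes and NADPH, each 0.5 mg/mL final.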

[8] = p53 small molecule agonists, cell-based qHTS assay: qHTS cell viability counter screen (AID 1963581); further: nearly all actives have a fitted effect of over 45% in size
Summary of the method: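 Counter screen read by CellTiter-Glo luminescence (ATP content, 30 min at room temperature), run in the same wells as the beta-lactamase reporter read. HCT-116 p53RE-bla cells saw compounds for 16 h at 37 C.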

[9] = p53 small molecule agonists, cell-based qHTS assay (AID 1963582; active means well fitted activation curve with a large enough effect in the signal ratio in the repeat runs, not every such curve was filed as active; the % refers to the signal ratio)
Summary of the method: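 Read-out is beta-lactamase FRET fluorescence after 2 h at room temperature with LiveBLAzer B/G substrate. p53 response element-bla cells were treated 16 h at 37 C with compounds in DMSO, added 5 h after seeding.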

[10] = molecular target: 5-hydroxytryptamine receptor 2A (Homo sapiens) (UniProt P28223); test: 5-hydroxytryptamine receptor 2A (HTR2A) small molecule agonists, cell-based qHTS assay (AID 1963587); further: nearly all actives have a fitted effect of over 30% in size
Chain of 5-hydroxytryptamine receptor 2A (Homo sapiens) (P28223 whole entry, looked up): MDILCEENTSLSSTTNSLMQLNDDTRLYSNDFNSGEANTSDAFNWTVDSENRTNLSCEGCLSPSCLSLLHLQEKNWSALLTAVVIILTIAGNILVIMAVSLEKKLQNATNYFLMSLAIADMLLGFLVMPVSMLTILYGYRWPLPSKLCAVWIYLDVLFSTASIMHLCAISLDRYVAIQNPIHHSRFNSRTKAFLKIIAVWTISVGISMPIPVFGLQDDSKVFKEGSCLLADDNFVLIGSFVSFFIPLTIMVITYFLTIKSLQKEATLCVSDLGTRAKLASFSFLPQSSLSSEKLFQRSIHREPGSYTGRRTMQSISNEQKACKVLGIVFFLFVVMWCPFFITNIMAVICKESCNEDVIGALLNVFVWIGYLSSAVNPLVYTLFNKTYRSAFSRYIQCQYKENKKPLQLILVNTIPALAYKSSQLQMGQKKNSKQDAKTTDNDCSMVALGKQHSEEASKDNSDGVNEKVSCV
Summary of the method: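 Kinetic calcium-flux fluorescence (2 min, 1 sec intervals) after compound addition in agonist mode. HTR2A-CHO cells were cultured 18 h, then dye-loaded 1 h at 37 C.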

[11] = molecular target: Muscarinic acetylcholine receptor M1 (Homo sapiens) (UniProt P11229); test: Cholinergic receptor muscarinic 1 (CHRM1) small molecule antagonists, cell-based qHTS assay (AID 1963588); further: nearly all actives have a fitted effect of over 40% in size
Chain of Muscarinic acetylcholine receptor M1 (Homo sapiens) (P11229 whole entry, looked up): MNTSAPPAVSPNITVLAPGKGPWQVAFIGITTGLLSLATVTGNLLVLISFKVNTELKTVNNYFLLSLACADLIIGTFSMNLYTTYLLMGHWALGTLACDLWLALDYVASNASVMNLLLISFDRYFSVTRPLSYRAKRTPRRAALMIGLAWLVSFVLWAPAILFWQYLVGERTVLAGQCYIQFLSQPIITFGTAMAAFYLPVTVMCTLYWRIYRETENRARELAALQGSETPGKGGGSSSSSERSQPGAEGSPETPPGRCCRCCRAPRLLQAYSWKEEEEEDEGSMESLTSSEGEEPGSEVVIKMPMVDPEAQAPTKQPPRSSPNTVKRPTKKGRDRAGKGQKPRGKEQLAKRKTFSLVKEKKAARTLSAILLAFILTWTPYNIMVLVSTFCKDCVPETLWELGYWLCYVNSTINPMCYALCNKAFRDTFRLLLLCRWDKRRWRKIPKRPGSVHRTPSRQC
Summary of the method: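 Compounds were tested at 15 concentrations in three independent runs. Dye-loaded CHRM1-CHO cells were exposed 5 min at room temperature before stimulation by acetylcholine added at 50nM. Intracellular calcium was read kinetically on FDSS for 3 min.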

[12] = molecular target: Muscarinic acetylcholine receptor M1 (Homo sapiens) (UniProt P11229); test: Cholinergic receptor muscarinic 1 (CHRM1) small molecule agonists, cell-based qHTS assay (AID 1963589); further: nearly all actives have a fitted effect of over 35% in size
Summary of the method: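 Agonist-mode calcium-flux screen: compounds at 15 concentrations, three independent runs, were pin-transferred onto dye-loaded human CHRM1-CHO cells. Fluorescence was then recorded kinetically every second over minutes.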

[13] = cAMP Responsive Elements (CRE) small molecule agonists, cell-based qHTS assay (AID 1963590)
Summary of the method: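 Agonist mode: compound added to CRE-bla HEK 293T cells (2,000/well, 18 h after plating) for 3 h at 37 C/5% CO2. Reporter activity detected via FRET beta-lactamase substrate, 2 h room-temperature loading.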

[14] = molecular target: Beta-2 adrenergic receptor (Homo sapiens) (UniProt P07550); test: Adrenergic beta2 receptor (ADRB2) small molecule antagonists, cell-based qHTS assay (AID 1963592); further: nearly all actives have a fitted effect of over 50% in size; further: potency means the concentration at half of the fitted maximal effect
Chain of Beta-2 adrenergic receptor (Homo sapiens) (P07550 whole entry, looked up): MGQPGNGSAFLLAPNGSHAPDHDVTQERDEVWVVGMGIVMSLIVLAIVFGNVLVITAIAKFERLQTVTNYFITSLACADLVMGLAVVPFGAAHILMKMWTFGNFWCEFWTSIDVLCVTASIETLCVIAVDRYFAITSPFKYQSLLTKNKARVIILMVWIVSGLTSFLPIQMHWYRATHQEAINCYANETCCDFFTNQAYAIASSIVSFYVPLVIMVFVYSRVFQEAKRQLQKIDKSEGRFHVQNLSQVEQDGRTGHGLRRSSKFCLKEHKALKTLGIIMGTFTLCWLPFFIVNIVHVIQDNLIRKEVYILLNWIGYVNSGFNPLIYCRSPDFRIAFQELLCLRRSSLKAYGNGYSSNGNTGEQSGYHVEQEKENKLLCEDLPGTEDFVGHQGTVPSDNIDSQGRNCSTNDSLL
Summary of the method: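 Assay format: CHO-ADRB2 cells, 18-20hr seeding at 37C/5% CO2, then compound plus 1nM isoproterenol agonist mix for 0.5hr RT. Homogeneous time-resolved fluorescence cAMP detection after 1hr, expressed as 665/615 nm ratio.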

[15] = molecular target: D(2) dopamine receptor (Homo sapiens) (UniProt P14416); test: Dopamine D2 receptor (DRD2) small molecule agonists, cell-based qHTS assay (AID 1963594); further: nearly all actives have a fitted effect of over 35% in size
Chain of D(2) dopamine receptor (Homo sapiens) (P14416 whole entry, looked up): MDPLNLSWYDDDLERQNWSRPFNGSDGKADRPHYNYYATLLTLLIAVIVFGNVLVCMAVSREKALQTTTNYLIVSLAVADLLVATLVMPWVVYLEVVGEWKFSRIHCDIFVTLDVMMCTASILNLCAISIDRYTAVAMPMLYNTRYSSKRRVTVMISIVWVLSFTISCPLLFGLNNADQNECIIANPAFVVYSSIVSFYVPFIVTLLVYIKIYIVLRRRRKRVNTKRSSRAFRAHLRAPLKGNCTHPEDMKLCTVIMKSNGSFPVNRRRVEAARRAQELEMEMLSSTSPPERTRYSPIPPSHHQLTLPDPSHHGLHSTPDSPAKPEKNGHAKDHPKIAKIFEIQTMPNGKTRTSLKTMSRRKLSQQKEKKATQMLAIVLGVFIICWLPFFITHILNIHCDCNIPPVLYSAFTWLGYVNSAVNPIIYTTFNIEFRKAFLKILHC
Summary of the method: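 cAMP accumulation in DRD2-HEK293 cells measured by HTRF after 1 h detection; compounds added 10 min before NKH477 (200nM […]) forskolin-analogue stimulation, 30 min at room temperature, with Ro20-1724 present at 0.1 mM final.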

[16] = molecular target: D(2) dopamine receptor (Homo sapiens) (UniProt P14416); test: Dopamine D2 receptor (DRD2) small molecule antagonists, cell-based qHTS assay (AID 1963595; active means well fitted inhibition curve with a large enough effect in the signal ratio in the repeat runs, with a control signal flat; the % refers to the signal ratio)
Summary of the method: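 HEK293 cells stably expressing DRD2, preincubated with 0.1 mM Ro20-1724 and compounds 10 min, were stimulated with 200 nM NKH477 plus 12 nM quinpirole for 30 min at room temperature; cAMP measured by HTRF (665/620 nm).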

[17] = molecular target: KiSS-1 receptor (Homo sapiens) (UniProt Q969F8); test: Human kisspeptin (KISS1R) small molecule agonists, calcium flux assay in KISS1R-HEK293 cells (AID 1920064; active means well fitted curve in the direction sought with a large enough effect in the repeat runs; an effect the other way counts as inactive or inconclusive)
Chain of KiSS-1 receptor (Homo sapiens) (Q969F8 whole entry, looked up): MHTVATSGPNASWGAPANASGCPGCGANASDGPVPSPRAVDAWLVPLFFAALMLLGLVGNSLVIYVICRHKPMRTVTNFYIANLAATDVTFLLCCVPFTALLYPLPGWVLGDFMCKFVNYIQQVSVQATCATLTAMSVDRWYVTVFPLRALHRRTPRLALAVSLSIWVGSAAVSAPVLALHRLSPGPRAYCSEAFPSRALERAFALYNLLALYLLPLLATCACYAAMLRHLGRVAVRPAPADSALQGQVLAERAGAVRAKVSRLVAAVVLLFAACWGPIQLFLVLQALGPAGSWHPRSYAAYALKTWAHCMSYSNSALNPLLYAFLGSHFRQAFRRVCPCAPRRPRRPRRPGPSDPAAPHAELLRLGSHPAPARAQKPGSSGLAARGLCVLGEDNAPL
Summary of the method: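 Agonist mode: intracellular calcium rise tracked at 1 s intervals over 3 min (480/540 nm) immediately after compound addition to dye-loaded KISS1R-HEK293 stable cells. Each compound tested at 15 concentrations in triplicate.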

[18] = G protein-coupled receptor (GPCR) small molecule agonists, calcium flux assay: HEK293 wild type cell line counter screen (AID 1920065)
Summary of the method: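 Calcium flux counter screen: compound added in agonist mode at 15 concentrations in triplicate to dye-loaded parental HEK293 cells. Fluorescence (480/540) read kinetically for 3 min; ATP served as positive control.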

[19] = molecular target: 5-hydroxytryptamine receptor 2A (Homo sapiens) (UniProt P28223); test: 5-hydroxytryptamine receptor 2A (HTR2A) small molecule antagonists, cell-based qHTS assay (AID 1963586); further: nearly all actives have a fitted effect of over 45% in size
Summary of the method: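 CHO cells stably expressing human HTR2A were plated for 18 h at 37 C, then loaded with calcium dye for 1 h. Compounds were preincubated 5 min at room temperature before DOI (4 nM solution) was added. Kinetic fluorescence was read for 3 min.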

[20] = cAMP Responsive Elements (CRE) small molecule antagonists, cell-based qHTS assay (AID 1963591; active means well fitted inhibition curve with a large enough effect in the signal ratio in the repeat runs, not every such curve was filed as active; the % refers to the signal ratio)
Summary of the method: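 Antagonist mode: compounds are added alongside the adenylyl cyclase activator NKH477 (0.25 uM final) to CRE-bla HEK293T cells for 3 h. LiveBLAzer FRET substrate, 2 h at room temperature, reports bla expression.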

| Structure (SMILES) | Potency [1] | Potency [2] | Potency [3] | Potency [4] | Potency [5] | Potency [6] | Potency [7] | Potency [8] | Potency [9] | Potency [10] | Potency [11] | Potency [12] | Potency [13] | Potency [14] | Potency [15] | Potency [16] | outcome [17] | outcome [18] | Potency [19] | Potency [20] |
| --- | --- | --- | --- | --- | --- | --- | --- | --- | --- | --- | --- | --- | --- | --- | --- | --- | --- | --- | --- | --- |
| CCOC(=O)c1cnc2c(cnn2CC)c1NN=C(C)C | inactive | inactive | inactive | inactive | inactive | inactive | inactive | inactive | inactive | inactive | inactive | inactive | inactive | inactive | inactive | inactive | – | – | – | – |
| CO/N=C(\C(=O)O)c1csc(NC(=O)CCl)n1 | inactive | inactive | – | inactive | inactive | inactive | inactive | inactive | inactive | inactive | inactive | inactive | – | inactive | inactive | inactive | inactive | inactive | inactive | inactive |
| OC1CCC(C2CCCCC2)CC1 (centres undefined) | inactive | inactive | – | inactive | inactive | inactive | inactive | inactive | inactive | inactive | inactive | inactive | inactive | – | inactive | inactive | inactive | inactive | inactive | inactive |
| CN1CCOC(c2ccccc2)c2ccccc2C1 (centres undefined) | inactive | inactive | inactive | inactive | inactive | inactive | inactive | – | inactive | inactive | – | inactive | inactive | inactive | inactive | inactive | – | – | inactive | – |
| Cc1cc2c(s1)Nc1ccccc1N=C2N1CCN(C)CC1 | inactive | inactive | inactive | inactive | inactive | – | inactive | – | inactive | – | – | – | – | – | – | – | – | – | – | – |
| CCCCCCOC(=O)CCCCC | inactive | inactive | – | inactive | inactive | inactive | inactive | inactive | inactive | inactive | inactive | inactive | inactive | inactive | inactive | inactive | inactive | inactive | inactive | inactive |
| CN1[C@@H]2CC[C@H]1CC(OC(=O)C(O)c1ccccc1)C2 (some centres undefined) | inactive | inactive | inactive | – | inactive | – | inactive | inactive | inactive | – | – | – | inactive | inactive | inactive | inactive | – | inactive | – | inactive |
| CC1(C)OC[C@@H](COC(=O)CCc2ccc(OC[C@@H](O)CNCCNC(=O)N3CCOCC3)cc2)O1 | inactive | inactive | – | inactive | inactive | inactive | inactive | inactive | inactive | inactive | inactive | inactive | inactive | – | inactive | inactive | inactive | inactive | inactive | inactive |
| O=C(O)COCC(=O)O | inactive | inactive | – | inactive | inactive | inactive | inactive | inactive | inactive | inactive | inactive | inactive | inactive | – | inactive | inactive | inactive | inactive | inactive | – |
| CC(C)NCC(O)c1ccc(NS(C)(=O)=O)cc1 (centres undefined) | inactive | inactive | inactive | – | inactive | inactive | inactive | inactive | inactive | – | – | – | inactive | – | – | inactive | – | inactive | – | inactive |
| C=CCOc1c(Br)cc(Br)cc1Br | inactive | inactive | inactive | – | inactive | inactive | inactive | inactive | inactive | inactive | inactive | inactive | inactive | inactive | inactive | inactive | – | inactive | – | inactive |
| CCN(CC)C(=O)Nc1ccc(OCC(O)CNC(C)(C)C)c(C(C)=O)c1 (centres undefined) | inactive | inactive | – | inactive | inactive | inactive | inactive | inactive | inactive | inactive | inactive | inactive | inactive | 47.3 nM (active) | – | inactive | inactive | inactive | inactive | inactive |
| OCCCCC(O)CO (centres undefined) | inactive | inactive | – | inactive | inactive | inactive | inactive | inactive | inactive | inactive | inactive | – | inactive | inactive | inactive | inactive | inactive | inactive | inactive | – |
| COC(=O)c1ccc(NC(C)=O)cc1OC | inactive | inactive | – | inactive | inactive | inactive | inactive | inactive | inactive | inactive | – | inactive | inactive | inactive | – | inactive | inactive | inactive | inactive | inactive |
| NS(=O)(=O)c1cc(-c2nn[nH]n2)c(NCc2cccs2)cc1Cl | inactive | inactive | – | inactive | inactive | inactive | inactive | – | inactive | inactive | inactive | inactive | inactive | inactive | inactive | – | inactive | inactive | inactive | inactive |
